Experimental findings from PubChem BioAssay are described below.

Structures are written as SMILES. A number with no mark means an inactive call.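 Rule for the calls, unless noted: active = inhibition at or above 50% at 10 µM; inactive = inhibition below 50%.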

Alpha-2C adrenergic receptor (Homo sapiens), sequence (P18825 whole entry, looked up): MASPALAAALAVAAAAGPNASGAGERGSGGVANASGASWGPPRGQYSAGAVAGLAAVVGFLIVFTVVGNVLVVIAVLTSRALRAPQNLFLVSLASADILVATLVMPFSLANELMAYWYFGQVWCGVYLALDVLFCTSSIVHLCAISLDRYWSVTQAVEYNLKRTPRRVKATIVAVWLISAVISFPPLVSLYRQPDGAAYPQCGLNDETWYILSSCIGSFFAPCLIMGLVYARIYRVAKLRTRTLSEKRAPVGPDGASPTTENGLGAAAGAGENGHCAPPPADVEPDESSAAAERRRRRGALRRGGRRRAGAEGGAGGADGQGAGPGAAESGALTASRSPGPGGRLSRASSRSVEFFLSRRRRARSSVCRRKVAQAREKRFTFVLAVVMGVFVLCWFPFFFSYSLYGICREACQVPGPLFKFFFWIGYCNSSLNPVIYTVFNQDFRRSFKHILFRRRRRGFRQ

The first assay addresses Alpha-2C adrenergic receptor (Homo sapiens) (UniProt P18825). In words: modulators of alpha2C/GIRK thallium flux, primary screen, cell-based, HEK293 alpha2C/GIRK1/2 (AID 624;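 active = fluorescence slope after compound addition differing from the mean of all screened samples at 99.7% confidence, in either direction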;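 note: slope of fluorescence ratio to pre-addition baseline per second over 15 to 24 s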). The settings on record: thallium flux BTC fluorescence, at 10 µM, actives lie on both sides.
As to `Cn1c(Cc2ccccc2)nnc1SCC(=O)N1CCOCC1`, the slope is 0.00541.
Still for that read-out and setting: the result for `CCOC(=O)N1CCN(C(=O)c2c(-c3ccccc3)noc2C)CC1` reads 0.00537; that for `Cc1csc(NC(=O)CCCSc2nc3ccccc3s2)n1`, 0.00267; that for `COc1ccc(-c2nc(C#N)c(N3CCOCC3)o2)cc1OC`, 0.00341.
Still for that read-out and setting: the result for `COCCn1nnnc1CN1CCC(Cc2ccccc2)CC1` reads 0.00482.
The same measure, in the same setting: the result for `c1cc2c(cc1Cn1cnnn1)OCO2` reads 0.00714; that for `O=C(OCCN1C(=O)c2ccccc2C1=O)c1ccc(S(=O)(=O)N2CCCCCC2)cc1`, 0.00625; that for `CCCN(Cc1cc2cc(C)ccc2[nH]c1=O)C(=O)c1cccc(OC)c1`, 0.00579.
Regarding `c1ccn2c(SCc3ccc4c(c3)OCCO4)nnc2c1`, the slope was 0.00773.
`Cc1ccc(-n2c(Cn3cnc4ccccc43)nnc2SCC(=O)O)cc1`: the slope is 0.00571.
As to `CSc1ccc(S(=O)(=O)Nc2cccc(F)c2)cc1`, the slope was 0.00352.
As for `Cc1cc(NC(=O)CCCN2C(=O)c3cccnc3C2=O)no1`, the slope is 0.00763.
Take `C=CCn1c(SCC(=O)NCC2CCCO2)nc2scc(-c3ccco3)c2c1=O` (stereo not given): the slope was 0.00487.
Turning to `CCOC(=O)N1CCC(NC(=O)CCN2C(=O)COc3ccccc32)CC1`, the slope was 0.00554.
As to `Cc1cccc(Nc2nc(N)nc(CN3CCC(C(N)=O)CC3)n2)c1C`, the slope is 0.0067.
As for `CC(NS(=O)(=O)c1ccc(F)cc1)C(c1cccs1)N1CCN(C)CC1` (stereo not given), the slope is 0.00473.
Regarding `COC(=O)c1cccc(NC(=O)Cc2coc3cc(OC)ccc23)c1`, the slope is 0.0055.
Same read-out and setting: under `C[C@@H]1C[C@H](O)c2cc(Cl)ccc2N1` stands 0.0061; under `Cc1cccc(C)c1OCc1nnc(SCC(=O)Nc2ccccc2F)o1`, 0.00659; under `COc1cc2c(=O)nc3n(c2cc1OC)C(c1ccccc1)N=C(N)N3` (stereo not given), 0.00451.
Take `CC(=O)N1CCN(S(=O)(=O)c2cccc(C(=O)Nc3ccc4c(c3)CCC4)c2)CC1`: the slope was 0.00306.
With `Cn1c(=O)c(=O)n(C)c2cc(S(=O)(=O)N3CCCCC3)ccc21`, the slope is 0.00642.
With `O=C(COC(=O)C12CC3CC(CC(O)(C3)C1)C2)N1CCN(S(=O)(=O)c2ccc(Cl)cc2)CC1`, the slope was 0.00661.
`O=S(=O)(c1ccc(S(=O)(=O)N2CCN3CCCC3C2)cc1)N1CCCC1` (stereo not given): the slope is 0.00601.
Turning to `CC(C)CC1NC(=O)N(CC(=O)N2CCN(S(=O)(=O)c3ccc(Cl)cc3)CC2)C1=O` (stereo not given), the slope was 0.00417.
`CCN(C1CCCCC1)S(=O)(=O)c1ccc(S(=O)(=O)N2CCN(CCC#N)CC2)cc1`: the slope was 0.00677.
On to `C=CCOc1nc2c(c(=O)n(C)c(=O)n2C)n1C`, for which the slope is 0.00278.
Still for that read-out and setting: under `Cn1nnnc1SCC(=O)N1CCN(c2cccc(Cl)c2)CC1` stands 0.00492; under `Cn1c(=O)[nH]c(=O)c2c1ncn2CCN1CCOCC1`, 0.00632.
Same read-out and setting: the result for `Cc1cnn(Cc2ccccc2)c1N` reads 0.00669.
In the case of `CCOc1ccc(-c2nc(C#N)c(NCc3ccc4c(c3)OCO4)o2)cc1`, the slope is 0.00619.
On the same count and under the same terms, under `N[C@@H](Cc1ccccc1)c1nnc2sc(SCc3ccccc3)nn12` stands 0.00539; under `CCOC(=O)c1cc2sc(C)cc2n1C(C)C(=O)OCC` (stereo not given), 0.00348; under `CCn1nnc(NC(=O)c2ccccc2Br)n1`, 0.00604.
Same read-out and setting: the result for `CCOc1cc(-c2nc3ccccn3c2NCC2CCCO2)ccc1O` (stereo not given) reads 0.00327; that for `Cc1ccc(O)c(-c2cc3ccccc3[nH]2)c1`, 0.00556; that for `CC(=O)c1c(C)[nH]c(C(=O)N2CCN(C(=O)c3ccco3)CC2)c1C`, 0.00697.
Regarding `O=S(=O)(c1ccc(Oc2ccc(-c3nnco3)cc2)nc1)N1CCC(Cc2ccccc2)CC1`, the slope was 0.00554.
Same read-out and setting: under `O=C(Nc1ccccc1N1CCN(c2ccc(F)cc2)CC1)c1ccccc1` stands 0.00515; under `Cc1cc(C)n2cc(CSc3nnnn3C)nc2n1`, 0.00505.

Test system in the next assay: not listed separately
In words: inhibitors of Sendai virus-induced IRF3 signaling, primary screen, TLR/RLR signaling modifier project, cell-based, Sendai virus stimulus, luciferase, 10K MLSCN set (AID 602276).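 Note: firefly luciferase from ISG56 promoter only with Renilla not read in this screen; 0% = Sendai virus plus DMSO and 100% = medium plus DMSO without virus.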 As to conditions: HEK293 RL24 IRF3 luciferase reporter, at 10 µM, active compounds read high.
One may read the inhibition as the change of the read-out against control, counted positive when it falls. As for `Cn1c(Cc2ccccc2)nnc1SCC(=O)N1CCOCC1`, the inhibition is 10.3%.
`CCOC(=O)N1CCN(C(=O)c2c(-c3ccccc3)noc2C)CC1`: the inhibition was 14%.
`Cc1csc(NC(=O)CCCSc2nc3ccccc3s2)n1`: the inhibition is 23.5%.
Consider `COc1ccc(-c2nc(C#N)c(N3CCOCC3)o2)cc1OC`, for which the inhibition was 9.75%.
On to `COCCn1nnnc1CN1CCC(Cc2ccccc2)CC1`, for which the inhibition is 12.6%.
Same read-out and setting: under `c1cc2c(cc1Cn1cnnn1)OCO2` stands 13.3%; under `O=C(OCCN1C(=O)c2ccccc2C1=O)c1ccc(S(=O)(=O)N2CCCCCC2)cc1`, 19.6%; under `CCCN(Cc1cc2cc(C)ccc2[nH]c1=O)C(=O)c1cccc(OC)c1`, 10.4%.
Take `c1ccn2c(SCc3ccc4c(c3)OCCO4)nnc2c1`: the inhibition was -29.2%.
Regarding `Cc1ccc(-n2c(Cn3cnc4ccccc43)nnc2SCC(=O)O)cc1`, the inhibition was 15.2%.
For `CSc1ccc(S(=O)(=O)Nc2cccc(F)c2)cc1`, the inhibition is 15.7%.
Regarding `Cc1cc(NC(=O)CCCN2C(=O)c3cccnc3C2=O)no1`, the inhibition is -4.41%.
On to `C=CCn1c(SCC(=O)NCC2CCCO2)nc2scc(-c3ccco3)c2c1=O` (stereo not given), for which the inhibition was 11.9%.
With `CCOC(=O)N1CCC(NC(=O)CCN2C(=O)COc3ccccc32)CC1`, the inhibition was 17%.
On to `Cc1cccc(Nc2nc(N)nc(CN3CCC(C(N)=O)CC3)n2)c1C`, for which the inhibition was -22.9%.
For the compound `CC(NS(=O)(=O)c1ccc(F)cc1)C(c1cccs1)N1CCN(C)CC1` (stereo not given), the inhibition was 0.176%.
Regarding `COC(=O)c1cccc(NC(=O)Cc2coc3cc(OC)ccc23)c1`, the inhibition is 4.7%.
Take `C[C@@H]1C[C@H](O)c2cc(Cl)ccc2N1`: the inhibition is 11%.
As for `Cc1cccc(C)c1OCc1nnc(SCC(=O)Nc2ccccc2F)o1`, the inhibition is 16.4%.
Still for that read-out and setting: the result for `COc1cc2c(=O)nc3n(c2cc1OC)C(c1ccccc1)N=C(N)N3` (stereo not given) reads 17.6%; that for `CC(=O)N1CCN(S(=O)(=O)c2cccc(C(=O)Nc3ccc4c(c3)CCC4)c2)CC1`, 9.87%.
For the compound `Cn1c(=O)c(=O)n(C)c2cc(S(=O)(=O)N3CCCCC3)ccc21`, the inhibition was 14.8%.
Same read-out and setting: the result for `O=C(COC(=O)C12CC3CC(CC(O)(C3)C1)C2)N1CCN(S(=O)(=O)c2ccc(Cl)cc2)CC1` reads 8.77%; that for `O=S(=O)(c1ccc(S(=O)(=O)N2CCN3CCCC3C2)cc1)N1CCCC1` (stereo not given), 6.16%.
For the compound `CC(C)CC1NC(=O)N(CC(=O)N2CCN(S(=O)(=O)c3ccc(Cl)cc3)CC2)C1=O` (stereo not given), the inhibition is 15.2%.
As to `CCN(C1CCCCC1)S(=O)(=O)c1ccc(S(=O)(=O)N2CCN(CCC#N)CC2)cc1`, the inhibition was -5.6%.
Regarding `C=CCOc1nc2c(c(=O)n(C)c(=O)n2C)n1C`, the inhibition was 6.05%.
`Cn1nnnc1SCC(=O)N1CCN(c2cccc(Cl)c2)CC1`: the inhibition is 7.81%.
Take `Cn1c(=O)[nH]c(=O)c2c1ncn2CCN1CCOCC1`: the inhibition is 8.85%.
Turning to `Cc1cnn(Cc2ccccc2)c1N`, the inhibition was 14.7%.
Consider `CCOc1ccc(-c2nc(C#N)c(NCc3ccc4c(c3)OCO4)o2)cc1`, for which the inhibition was -4.94%.
As for `N[C@@H](Cc1ccccc1)c1nnc2sc(SCc3ccccc3)nn12`, the inhibition was 10.2%.
Same read-out and setting: under `CCOC(=O)c1cc2sc(C)cc2n1C(C)C(=O)OCC` (stereo not given) stands 18.2%; under `CCn1nnc(NC(=O)c2ccccc2Br)n1`, -19.8%; under `CCOc1cc(-c2nc3ccccn3c2NCC2CCCO2)ccc1O` (stereo not given), -9.84%.
The same measure, in the same setting: under `Cc1ccc(O)c(-c2cc3ccccc3[nH]2)c1` stands -4.2%; under `CC(=O)c1c(C)[nH]c(C(=O)N2CCN(C(=O)c3ccco3)CC2)c1C`, -22.5%.
On to `O=S(=O)(c1ccc(Oc2ccc(-c3nnco3)cc2)nc1)N1CCC(Cc2ccccc2)CC1`, for which the inhibition is 1.05%.
In the case of `O=C(Nc1ccccc1N1CCN(c2ccc(F)cc2)CC1)c1ccccc1`, the inhibition was 14%.
The same measure, in the same setting: the result for `Cc1cc(C)n2cc(CSc3nnnn3C)nc2n1` reads 15.1%.
